Here are results for three molecules from PubChem BioAssay (NCI).

Compounds without any hit were thinned out: in the full panel of roughly 83,000, 20% have a hit.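 Growth was measured after 48 h exposure to one concentration of compound in 96-well plates. Values under 10 count as active.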 Unmarked numbers belong to inactive results. Active and inactive are the calls of the source.

The subject of the test is MDA-MB-468 breast. Nature of the test: NCI-60 one-dose screen, 48 h (100 = growth as untreated, 0 = no growth, -100 = all killed). The settings on record: 10 µM unless noted.
On to `Cn1nc(-c2ccccc2)c2c(-c3ccccc3)onc2c1=O`, for which the growth was 15.1%.
Then `O=C1C=CC(O)=CC1=P(c1ccccc1)(c1ccccc1)c1ccccc1`, with 92%; and `NC1C2CCC1CN(c1cnc(C(=O)Nc3cc(F)cc4cccnc34)cn1)C2` (stereo not drawn), with -4.02% (active).
